Source: PubChem BioAssay (Broad Institute)
In the library only some 7.7% were active in any assay of this set; here they are far more common.
PD-1 reverse act: activators reversing PD-1 mediated T-cell inhibition. 29,000 tested, under 10 active. primary human CD4 T cells, PD-L1 beads, CellTiter-Glo 96 h. activation, % (concentration not given with the values); call rule not given here;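 further: 0% = median vehicle wells and 100% = positive control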
Shh pathway inh: blocks Sonic Hedgehog signaling; Shh-LIGHT2 Gli-luciferase reporter, 30 h; inhibition, % (no concentration beside the values); 22,000 tested, 2.1% active;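 active means mean inhibition across valid replicates above about 65%, limit read from the data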;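 further: pathway switched on by Shh-conditioned medium diluted 1 in 25 in low serum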
NOMO-1 viab: STK33 inhibitor candidate reducing NOMO-1 cell viability; NOMO-1 AML viability, CellTiter-Glo luminescence, 72 h; inhibition, % (test concentration not listed); 37,000 tested, 7.5% active; in the data active means inhibition above about 80%
* = called active by the depositor.

Results for N#C/C(=C\c1ccc(Cl)cc1)c1ccccc1 ?
PD-1 reverse act: 0; Shh pathway inh: -85; NOMO-1 viab: 17

How did C[C@@H]1CN([C@@H](C)CO)C(=O)c2cc(NC(=O)Nc3ccc4c(c3)OCO4)ccc2O[C@@H]1CN(C)Cc1ccc2c(c1)OCO2 do in these assays?
PD-1 reverse act: 2; Shh pathway inh: 21; NOMO-1 viab: 28

Results for Cc1cc(Cl)ccc1NC(=O)CN(c1cccc(Cl)c1)S(C)(=O)=O ?
PD-1 reverse act: -1; NOMO-1 viab: 9

Results for C[C@@H]1CN([C@H](C)CO)C(=O)c2cc(NC(=O)Cc3cn(C)c4ccccc34)ccc2O[C@H]1CN(C)Cc1ccc2c(c1)OCO2 ?
PD-1 reverse act: 1; NOMO-1 viab: 24

Results for COc1cc2nc(N3CCN(C(=O)C4COc5ccccc5O4)CC3)nc(N)c2cc1OC (configuration not stated) ?
PD-1 reverse act: -1; Shh pathway inh: 28; NOMO-1 viab: -2

How did C[C@@H]1CN([C@@H](C)CO)C(=O)c2cc(NS(=O)(=O)c3cccs3)ccc2O[C@H]1CN(C)Cc1ccc(C(=O)Nc2ccccc2N)cc1 do in these assays?
PD-1 reverse act: -1; NOMO-1 viab: 29

Results for C=C(CO)C(=O)O[C@H]1C[C@@]2(C)OC(=O)/C(=C/C)[C@@]23CC[C@@](C)(O)CC(=O)[C@@]1(C(=C)C(=O)OC)O3 ?
Shh pathway inh: 8

How did COc1ccccc1-n1c(CSc2nc3cc(C(=O)N4CCCC4)ccc3s2)nc2ccccc2c1=O do in these assays?
PD-1 reverse act: 0; NOMO-1 viab: 49

How did C[C@@H]1CN([C@H](C)CO)C(=O)c2cccc(NC(=O)Nc3ccc(C(F)(F)F)cc3)c2O[C@@H]1CN(C)CC1CC1 do in these assays?
PD-1 reverse act: 1; Shh pathway inh: 11; NOMO-1 viab: 20

Results for O=C(O)c1cc(F)cc(C(F)(F)F)c1 ?
PD-1 reverse act: 3; Shh pathway inh: -1; NOMO-1 viab: 12

How did O=C(CSc1nnc(-c2ccccc2)o1)Nc1cccc(F)c1 do in these assays?
NOMO-1 viab: 4

Results for Cc1cc2nc(-c3cccc(NC(=O)COc4ccc(Cl)cc4)c3C)oc2cc1C ?
NOMO-1 viab: 27

How did C[C@@H]1CN([C@H](C)CO)C(=O)c2cc(NC(=O)Nc3ccc(C(F)(F)F)cc3)ccc2O[C@H]1CN(C)S(=O)(=O)c1ccc(Cl)cc1 do in these assays?
PD-1 reverse act: -2; NOMO-1 viab: 54

How did COc1ccc(OC)c(-n2c(CNC3CCN(Cc4ccccc4)CC3)nc3ccccc3c2=O)c1 do in these assays?
NOMO-1 viab: 90*

What do the screens show for `C[C@@H]1CN([C@H](C)CO)C(=O)c2cc(NC(=O)Nc3ccc4c(c3)OCO4)ccc2O[C@H]1CN(C)C(=O)Nc1ccc(C(F)(F)F)cc1`?
PD-1 reverse act: 0; Shh pathway inh: 0; NOMO-1 viab: 23

Results for C[C@@H]1CN([C@H](C)CO)C(=O)c2cccc(NC(=O)Nc3ccccc3)c2O[C@H]1CN(C)Cc1ccc(C(F)(F)F)cc1 ?
Shh pathway inh: -7; NOMO-1 viab: 91*

What do the screens show for `Cc1ccc(S(=O)(=O)N(C)C[C@H]2Oc3c(NC(=O)Nc4ccc(F)cc4)cccc3C(=O)N([C@@H](C)CO)C[C@H]2C)cc1`?
PD-1 reverse act: -2; Shh pathway inh: 14; NOMO-1 viab: 98*

How did COc1ccc(CN(C)C[C@H]2OCCCC[C@@H](C)Oc3ccc(NS(=O)(=O)c4ccc(C)cc4)cc3C(=O)N([C@H](C)CO)C[C@@H]2C)cc1 do in these assays?
Shh pathway inh: 65*; NOMO-1 viab: 22

What do the screens show for `CCn1c(SCc2nc3ccccc3c(=O)[nH]2)nnc1-c1cc2cccc(OC)c2o1`?
PD-1 reverse act: 0; NOMO-1 viab: 17

What do the screens show for `O=C(CSc1nc2ccccc2c(=O)n1-c1cccc(Cl)c1)Nc1cccc(Cl)c1`?
PD-1 reverse act: -7; NOMO-1 viab: 38

Results for C[C@@H]1CCCCO[C@H](CN(C)C(=O)Nc2ccc(F)cc2)[C@@H](C)CN([C@H](C)CO)C(=O)c2cc(NS(=O)(=O)c3ccc(Cl)cc3)ccc2O1 ?
Shh pathway inh: 26; NOMO-1 viab: 52

What do the screens show for `C[C@@H]1CN([C@H](C)CO)C(=O)Cc2cc(NC(=O)C3CC3)ccc2O[C@H]1CN(C)Cc1ccc(C(=O)Nc2ccccc2N)cc1`?
PD-1 reverse act: -4; NOMO-1 viab: 45

Results for COc1ccc(NC(=O)c2ccc3c(=O)n(Cc4ccco4)c(=S)[nH]c3c2)cc1OC ?
PD-1 reverse act: 0; Shh pathway inh: 77*; NOMO-1 viab: 16

Results for Cc1ccccc1NS(=O)(=O)c1cc(C(=O)NCC2CCCO2)ccc1C (configuration not stated) ?
PD-1 reverse act: 0; NOMO-1 viab: 3
